Screen size: about 390,000 compounds; about 17,000 (4.4%) were called active. About 8% were inconclusive and are not listed. The sample as a whole holds a higher share of actives than the screen did. A number with no mark means an inactive call. The call rests on the fitted dose curve; in most records, active means well fitted inhibition curve with a large enough effect; inconclusive means small, poorly fitted or top-dose-only effect; inactive means no such curve, though single readings can be large or run the other way.
Each compound was assayed against Lysine-specific demethylase 4A (Homo sapiens) (UniProt O75164) (assay: qHTS Assay for Inhibitors of JMJD2A-Tudor Domain). Conditions: AlphaScreen JMJD2A-Tudor / H3K4me3 peptide binding; series mostly up to 114 µM; activity change, negative = inhibition: at the top concentration.
Excerpt: JMJD2A is a jumonji-domain-containing lysine demethylase that uses Fe(II) together with 2-OG to effect oxidative demethylation of histones. Methylation is one of many […] modification that affect epigenetic transcription. […] It is proposed that the functions of JmjD2A binding to the histones, is to maintain marks after they are installed and to spread the modifications by […], establishing a self-propagating cycle for rapid methylation over a large area of chromatin. […] Thus, small molecule targeting of the JMJD2A-tudor domain interaction with its target methylhistone mark is expected to enable sophisticated experiments probing the fine regulatory pathways leading to selective demethylation of a given methyllysine locus based on the methylation state of adjacent histone marks. A quantitative high throughput AlphaScreen has been developed to identify small molecule inhibitors based on a protocol published by NCGC and SGC [4].
Although AlphaScreen has significant advantages with its utility in a variety of epigenetic target assays, the primary screening data provided in this deposition should be used with caution due to the prevalence of screening artifacts. The top compound concentration tested was high (>100uM) in this assay, which increases number of actives and potential artifacts. An AlphaScreen counterscreen is highly recommended to be run against any putative actives to eliminate non-specific artifacts. Alternatively, one can use other AlphaScreen assays in PubChem to filter out promiscuous hits.
[1] Lee, J. et al. Distinct binding modes specify the recognition of methylated histone H3K4 and H4K20 by JMJD2A-tudor. Nat Struct Mol Biol. 15(1); 109-11. 2008. PMID: 18084306
[2] Yasgar, et al. Compound Management for Quantitative High-Throughput Screening. JALA. 2008 Apr;13(2):79-89. PMID: 18496600
[3] Inglese, et al. Quantitative high-throughput screening: a titration-based approach that efficiently identifies biological activities in large chemical libraries. Proc Natl Acad Sci. 1;103(31):11473-8. 2006. PMID: 16864780
[4] Quinn et al. A homogeneous method for investigation of methyl-dependent protein-protein interactions in epigenetics. Nucleic Acids Res., 38(2):e11. 2010. PMID: […]
[5] Baell,Holloway. New substructure filters for removal of pan assay interference compounds (PAINS) from screening libraries and for their exclusion in bioassays. J Med Chem. 53(7):2719-40. 2010. PMID: 20131845
NIH Molecular Libraries Probe Production Network [MLPCN]
NIH Chemical Genomics Center [NCGC]
Structural Genomics Consortium (SGC)
To each well of a 1,536w plate, 2ul of JMJD2A-Tudor (final 100nM) and 1ul biotinylated histone peptide methylated at Lys4 [b-H3(1-18)K4me3] (final 50nM) were added in 1x PBS buffer, pH 7.4, containing 0.01% Tween-20, using a nanoliter dispenser. Formation of a protein-peptide complex proceeded at room temperature for 30 min. A Kalypsys pin-tool transferred 23nl of library compound solution in DMSO to each well. Following a 30 min incubation of the protein-peptide complex with compounds at room temperature, a mixture of 40 µg/mL each streptavidin-coated donor and nickel chelate acceptor AlphaScreen beads (final 10 µg/mL) was added in a 1ul dispense for a final volume of 4ul, followed by a brief centrifugation (1000 rpm, 1 min). Plates were incubated protected from the light for 20 min at room temperature. Microplates were then read on an EnVision multilabel plate reader using the 1,536 plate HTS AlphaScreen aperture (excitation time 80 ms, measurement time 240 ms).
Further: nearly all actives have a fitted effect of over 50% in size.
On the % scale 0 is the no-effect control and ±100 the full control effect; potency means the concentration at half of the fitted maximal effect.

Lysine-specific demethylase 4A (Homo sapiens), sequence (O75164 whole entry, looked up, the tested form may be a part): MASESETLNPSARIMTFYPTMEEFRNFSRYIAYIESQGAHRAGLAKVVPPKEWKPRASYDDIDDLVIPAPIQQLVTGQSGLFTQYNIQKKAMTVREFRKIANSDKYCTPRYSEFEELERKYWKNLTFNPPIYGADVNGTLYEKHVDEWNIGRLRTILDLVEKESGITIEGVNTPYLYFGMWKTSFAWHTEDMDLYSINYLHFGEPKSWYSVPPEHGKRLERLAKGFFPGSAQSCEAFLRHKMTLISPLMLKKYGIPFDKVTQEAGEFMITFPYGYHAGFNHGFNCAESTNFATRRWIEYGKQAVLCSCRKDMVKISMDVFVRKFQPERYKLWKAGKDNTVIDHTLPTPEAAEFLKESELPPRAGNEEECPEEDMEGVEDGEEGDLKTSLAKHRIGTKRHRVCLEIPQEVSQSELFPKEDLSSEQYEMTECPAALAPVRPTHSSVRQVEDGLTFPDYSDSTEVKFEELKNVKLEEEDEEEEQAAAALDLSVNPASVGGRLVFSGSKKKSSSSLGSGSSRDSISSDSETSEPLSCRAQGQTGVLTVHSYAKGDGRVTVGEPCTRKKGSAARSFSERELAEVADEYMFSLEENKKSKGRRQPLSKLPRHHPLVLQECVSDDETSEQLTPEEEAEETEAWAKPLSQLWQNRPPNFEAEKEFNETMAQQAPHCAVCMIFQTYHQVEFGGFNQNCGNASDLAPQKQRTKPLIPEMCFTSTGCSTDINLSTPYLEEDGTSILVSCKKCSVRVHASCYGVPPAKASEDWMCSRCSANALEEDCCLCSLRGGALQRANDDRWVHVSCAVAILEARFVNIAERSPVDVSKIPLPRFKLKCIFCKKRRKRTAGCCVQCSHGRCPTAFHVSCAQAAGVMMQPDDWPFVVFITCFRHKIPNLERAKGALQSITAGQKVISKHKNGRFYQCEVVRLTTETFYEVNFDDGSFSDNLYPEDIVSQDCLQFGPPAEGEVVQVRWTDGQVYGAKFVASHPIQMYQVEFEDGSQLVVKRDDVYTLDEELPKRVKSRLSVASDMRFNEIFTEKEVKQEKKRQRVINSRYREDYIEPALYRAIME

Row | SMILES | Potency | activity change, negative = inhibition
1 | COc1ccccc1N=C1SCCCN1C | 56.2 µM (active) | 
2 | CCc1cccc2c(C#N)cn(CC(=O)N3CCOCC3)c12 |  | -5.97% (inactive)
3 | CCCC[N+]1(C)C2CC(OC(=O)C(CO)c3ccccc3)CC1C1OC12 (configuration not stated) |  | -1.44% (inactive)
4 | CCC/C(=N\O)c1c[nH]c2ccccc12 |  | 3.73% (inactive)
5 | CCC(=O)c1ccc(OCC(=O)N2CCN(CC(=O)Nc3ccc(C)cc3)CC2)cc1 |  | 21.2% (inactive)
6 | COC1=CC=C2[C@H]3Cc4ccc(OC)c5c4[C@@]2(CCN3C)C1O5 (some centres not stated) |  | -11% (inactive)
7 | O=C(N/N=C/c1c(O)n(C2CC2)c(=S)[nH]c1=O)c1ccccc1 | 56.2 µM (active) | 
8 | COc1ccccc1CN1CCN(C(=O)Cc2ccccc2)CC1 | 2.51 µM (active) | 
9 | O=C1NC(=O)N(c2ccccc2)C(=O)/C1=C/c1ccc([N+](=O)[O-])s1 | 56.2 µM (active) | 
10 | COc1cccc(OC)c1C(=O)NC(=S)N1C[C@H]2C[C@H](C1)c1cccc(=O)n1C2 |  | -17.7% (inactive)
11 | CCN(CC)C(=O)c1ccc(NC(=O)c2cc(-n3cnnc3)ccc2Cl)cc1 |  | -15.3% (inactive)
12 | Cn1c(O)c(C=NCCN2CCNCC2)c(=O)n(C)c1=O |  | -6.87% [at 57.1 µM] (inactive)
13 | CC1([N+](=O)[O-])COP(=O)(Nc2ccc(F)cc2)OC1 (configuration not stated) |  | -4.86% (inactive)
14 | O=P1(Oc2ccccc2)CC(O)C(O)C(COCc2ccccc2)O1 (configuration not stated) |  | -14.5% (inactive)
15 | O=C(Cc1ccccc1)N1CCN(C2CCCCCC2)CC1 | 79.4 µM (active) | 
16 | CCN(CC)CCOC(=O)c1cc2cc(COC)ccc2o1 | 56.2 µM (active) | 
17 | Cc1cccc(-n2c(O)c(/C=N/N3CCOCC3)c(=O)[nH]c2=S)c1 |  | -3.47% (inactive)
18 | c1ccc(CC2CCCCN2)cc1 (configuration not stated) |  | -17.5% (inactive)
19 | COC(=O)C1=C(c2ccc(Cl)c(C(F)(F)F)c2)C[C@@H]2CC[C@H]1N2C(=O)NC1CC1 |  | -5% (inactive)
20 | C/C(CCc1c[nH]c2ccccc12)=N\O |  | -5.13% (inactive)
21 | S=P(c1ccccc1)(c1ccccc1)c1c(-c2ccccc2)[nH]c2ccccc12 |  | -27.2% (inactive)
22 | O=C(Cc1ccc(Cl)cc1)NCCN1CCN(C(=O)Cc2ccc(Cl)cc2)CC1 |  | -13.7% (inactive)
23 | c1ccc(C(CN2CCCCC2)c2ccccc2)cc1 |  | -9.59% (inactive)
24 | O=C(c1ccccc1[N+](=O)[O-])N1CCC2(CC1)OCCO2 |  | -6.21% (inactive)
25 | COC(=O)C1=C(c2ccccc2)C[C@@H]2CC[C@H]1N2C(=O)N1CCCCC1 |  | -13.1% (inactive)
26 | CCN1CCN(C(=O)Cc2coc3cc(C)cc(C)c23)CC1 |  | -17.1% (inactive)

Row | SMILES | Potency | activity change, negative = inhibition
27 | O=c1[nH]c(=O)n(-c2ccc(F)cc2)c(O)c1C=NCCN1CCCCC1 |  | -0.699% (inactive)
28 | COc1ccc(CN2C(=O)NC(=O)/C(=C\c3ccc(OC)c(OC)c3OC)C2=O)cc1 | 56.2 µM (active) | 
29 | C[C@]12CCC3C(CC[C@H]4[C@H](O)[C@H](O)CC[C@]34C)C1CC[C@@H]2O (some centres not stated) |  | 0% (inactive)
30 | CCCCC(=O)N/N=C/c1c(O)n(-c2ccccc2)c(=O)[nH]c1=O | 79.4 µM (active) | 
31 | O=C1C2(Cl)C3(Cl)C4(Cl)C(Cl)(Cl)C5(Cl)C3(Cl)C1(Cl)C5(Cl)C24Cl (configuration not stated) |  | -25.5% (inactive)
32 | Cc1ccc(CN2CCCC(C(=O)c3ccc4c(c3)OCO4)C2)cc1C (configuration not stated) |  | -17.6% [at 11.4 µM]
33 | CC/C(=N\NC(=O)c1ccccc1O)c1c(O)n(Cc2ccccc2)c(=O)[nH]c1=O |  | -0.735% [at 11.4 µM] (inactive)
34 | CC12CCC(O)CC1CCC1C2CCC2(C)C(C(=O)CC(O)C(F)(F)F)CCC12 (configuration not stated) |  | -4.17% (inactive)
35 | CCN1C(=O)NC(=O)C2(CCCC2)C1=O |  | -12.5% (inactive)
36 | C[C@@]1([C@@H](NP(=O)(c2ccccc2)c2ccccc2)c2ccccc2)C[C@H]1CCO |  | -5.04% (inactive)
37 | COC(=O)N(c1ccc(OC)cc1)P1(=S)OCCC(C)O1 (configuration not stated) | 79.4 µM (active) | 
38 | CCOP(=O)(OCC)C(NC(=O)c1ccc(C)cc1)C(Cl)(Cl)Cl (configuration not stated) |  | 0.685% (inactive)
39 | CC1CC=CCC12C(=O)NC(=S)NC2=O (configuration not stated) |  | -2.78% (inactive)
40 | c1cc2c(cc1[C@H]1OC[C@H]3[C@@H]1CO[C@@H]3c1ccc3c(c1)OCO3)OCO2 |  | -20.7% (inactive)
41 | CC1CCCN1CCC(C(N)=O)(c1ccccc1)c1ccccc1 (configuration not stated) |  | -13.8% (inactive)
42 | O=C(N/N=C/c1c(O)n(C2CC2)c(=S)[nH]c1=O)c1ccccc1Cl | 89.1 µM (active) | 
43 | COc1ccc(N2C(=O)/C(=C/c3ccco3)C(=O)NC2=S)cc1 | 10 µM (active) | 
44 | O=C1NC(=O)C(Cc2ccccc2)C(=O)N1 |  | -8.28% (inactive)
45 | CCC(=NCCc1ccccc1)c1c(O)n(C2CCCCC2)c(=O)[nH]c1=O |  | -27.9% (inactive)
46 | c1cncc(CNCCc2c[nH]c3ccccc23)c1 |  | -11.6% (inactive)
47 | CNP1(NC)=Nc2nn(-c3ccccc3)c(N)c2C(c2ccccc2)=N1 |  | -14.5% (inactive)
48 | c1cncc(CNC2=NCCC2)c1 |  | 0% [at 57.1 µM] (inactive)
49 | OC(CNC1CCCCC1)c1ccccc1 (configuration not stated) |  | -6.35% (inactive)
50 | CCN1CC2C3CCC(C)(O3)C2C1 (configuration not stated) |  | -21.9% (inactive)
51 | COc1cccc(N2C(=O)NC(=O)/C(=C\c3ccc([N+](=O)[O-])s3)C2=O)c1 | 35.5 µM (active) | 
52 | O=C(Cn1c(=O)n(CC2CS2)c2ccccc21)N1CCCCC1 (configuration not stated) |  | -0.687% (inactive)

— PubChem BioAssay AID504339 (National Center for Advancing Translational Sciences (NCATS), 2011)
